Each structure is given as a SMILES string. Calls of active or inactive are those of the source.

A short description of experiment [1]: compound effects on differentiated 3T3-L1 adipocyte viability – cell-based, 3T3-L1 adipocytes, calcein-AM fluorescence, 48 h, basal, profiling panel (AID 1163). The settings on record: 3T3-L1 adipocytes viability, higher = more signal.
The nature of experiment [2]: compound effects on hepatocellular carcinoma cell viability – HepG2, calcein-AM fluorescence, 48 h, basal, profiling panel (AID 1164). The settings on record: higher = more signal.
Experiment [3] is described as follows: compound effects on multiple myeloma cell viability – MM1S, calcein-AM fluorescence, 48 h, basal, profiling panel (AID 1165).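 Further: viability of MM1S multiple myeloma cells under basal unstimulated conditions.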 The settings on record: higher = more signal.
Experiment [4] is described as follows: calcein-AM signal in unstimulated myeloma cells – cell-based, calcein-AM fluorescence, 48 h, PK04 Diversity Set, profiling panel (AID 1166).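 Further: cells grown under basal conditions without added stimulus.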 The settings on record: RPMI8226 myeloma viability, higher = more signal.
A short description of experiment [5]: JC-1 mitochondrial signal, unstimulated HepG2 cells – cell-based, JC-1 fluorescence, 24 h, 100 nL compound, profiling panel (AID 1167). The settings on record: HepG2 mitochondrial potential, higher = more signal.
The nature of experiment [6]: JC-1 mitochondrial signal, unstimulated adipocytes – cell-based, JC-1 fluorescence, 3T3-L1 adipocytes, 24 h, 100 nL compound, profiling panel (AID 1168). The settings on record: JC-1 mitochondrial fluorescence, higher = more signal, called active from +8 up or from −8 down.
A short description of experiment [7]: JC-1 mitochondrial signal, unstimulated myeloma cells – cell-based, JC-1 fluorescence, RPMI8226, 24 h, 100 nL compound, profiling panel (AID 1169). The settings on record: JC-1 mitochondrial potential fluorescence, higher = more signal.
The nature of experiment [8]: JC-1 mitochondrial signal, unstimulated MM1S myeloma – cell-based, JC-1 fluorescence, 24 h, 100 nL compound, profiling panel (AID 1170). The settings on record: MM1S mitochondrial potential, higher = more signal.
A short description of experiment [9]: resazurin metabolic signal in A549 cells – cell-based, resazurin fluorescence, 24 h, PK04 Diversity Set, profiling panel (AID 1171). The settings on record: A549 viability, higher = more signal, called active from +8 up or from −8 down. For orientation: The colour change of resazurin is a common sign of viable cells or microbes.
The nature of experiment [10]: resazurin metabolic signal in HepG2 cells – cell-based, resazurin fluorescence, 24 h, PK04 Diversity Set, profiling panel (AID 1172). The settings on record: HepG2 viability, higher = more signal.
A short description of experiment [11]: budding yeast growth changes without added modifier – OD600, strain BY4716, 24 h, basal condition, primary screen (AID 1173). The settings on record: S. cerevisiae BY4716 growth, OD600, 24 h; higher = more signal, called active from +8 up or from −8 down.
Experiment [12] in a line: viability profiling in MM1S myeloma cells – cell-based, resazurin fluorescence, basal, 24 h, PK04 Diversity Set, profiling panel (AID 1174). The settings on record: higher = more signal, called active from +8 up or from −8 down.
Experiment [13] has as its target Dihydroorotate dehydrogenase (quinone), mitochondrial (Plasmodium falciparum (isolate 3D7)) (UniProt Q08210). Kind of experiment: inhibition of P. falciparum DHODH – biochemical, C-terminal His tag, absorbance 600 nm, primary screen (AID 1175).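 Further: recombinant parasite enzyme with a five histidine tag at its C terminus.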 The settings on record: PfDHODH enzyme, DCIP absorbance 600 nm; higher = more signal, called active from +8 up or from −8 down.

Experiment [14] in a line: growth modulation of vineyard yeast isolate – strain RM11-1a, OD600, basal, 24 h, primary screen (AID 1177).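 Further: cultures grown under basal conditions with no added stressor.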 The settings on record: S. cerevisiae RM11-1a growth, OD600, 24 h; higher = more signal, called active from +8 up or from −8 down.
The nature of experiment [15]: growth of efflux-deficient E. coli DRC39 – strain DRC39, OD650, 24 h, E. coli filamentation inducers, primary screen (AID 1178).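 Further: growth measured as culture turbidity by optical density at 650 nm.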 The settings on record: E. coli DRC39 acrAB, higher = more signal, called active from +8 up or from −8 down.
Experiment [16] can be described thus: growth of efflux-deficient E. coli DRC39 – strain DRC39, OD650, 48 h, E. coli filamentation inducers, primary screen (AID 1179).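 Further: screen aims at cell division blockers that make cells filament.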 The settings on record: E. coli DRC39 delta-acrAB growth, higher = more signal, called active from +8 up or from −8 down.
Experiment [17] in a line: viability profiling in RPMI8226 myeloma cells – cell-based, resazurin fluorescence, basal, 24 h, PK04 Diversity Set, profiling panel (AID 1180).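 Further: RPMI8826 multiple myeloma cell line at 5000 cells per well.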 The settings on record: higher = more signal.
Experiment [18] addresses E3 ubiquitin-protein ligase XIAP (Homo sapiens) (UniProt P98170). Description: small molecules binding XIAP protein – biophysical, small-molecule microarray, fluorescence 635 nm, primary screen (AID 1181).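 Further: score merges 667 nm emission and signal to noise over triplicate slides.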 The settings on record: higher = more signal.
In experiment [19] the test system is XIP peptide (Xip251-270) binding. Kind of experiment: XIP fragment 251-270 binding compounds – biochemical, small-molecule microarray, fluorescence 635/667 nm, 0.1 µg/mL protein, primary screen (AID 1182). The settings on record: fluorescent protein binding, 635 nm, higher = more signal, called active from +8 up or from −8 down.
The subject of the next experiment is XIP peptide (Xip251-270). Kind of experiment: compounds binding XIP fragment 251-270 – biochemical, small-molecule microarray, fluorescence 635/667 nm, 0.5 µg/mL protein, primary screen (AID 1183). The settings on record: fluorescence 635 nm, higher = more signal.

Sequence of E3 ubiquitin-protein ligase XIAP (Homo sapiens) (P98170 whole entry, looked up, the tested form may be a part): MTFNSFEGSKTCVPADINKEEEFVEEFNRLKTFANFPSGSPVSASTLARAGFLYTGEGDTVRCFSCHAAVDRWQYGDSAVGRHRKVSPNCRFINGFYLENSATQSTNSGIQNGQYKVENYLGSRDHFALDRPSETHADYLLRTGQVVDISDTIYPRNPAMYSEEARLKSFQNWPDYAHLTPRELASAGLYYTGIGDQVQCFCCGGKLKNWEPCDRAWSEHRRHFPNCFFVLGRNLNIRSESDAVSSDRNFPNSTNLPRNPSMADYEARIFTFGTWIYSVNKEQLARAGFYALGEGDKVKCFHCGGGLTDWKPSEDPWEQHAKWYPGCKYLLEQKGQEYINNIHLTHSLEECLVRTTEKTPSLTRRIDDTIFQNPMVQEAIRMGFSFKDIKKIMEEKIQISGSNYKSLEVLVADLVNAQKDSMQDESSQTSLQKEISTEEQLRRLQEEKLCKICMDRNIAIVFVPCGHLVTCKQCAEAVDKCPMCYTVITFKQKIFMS
Sequence of Dihydroorotate dehydrogenase (quinone), mitochondrial (Plasmodium falciparum (isolate 3D7)) (Q08210 whole entry, looked up): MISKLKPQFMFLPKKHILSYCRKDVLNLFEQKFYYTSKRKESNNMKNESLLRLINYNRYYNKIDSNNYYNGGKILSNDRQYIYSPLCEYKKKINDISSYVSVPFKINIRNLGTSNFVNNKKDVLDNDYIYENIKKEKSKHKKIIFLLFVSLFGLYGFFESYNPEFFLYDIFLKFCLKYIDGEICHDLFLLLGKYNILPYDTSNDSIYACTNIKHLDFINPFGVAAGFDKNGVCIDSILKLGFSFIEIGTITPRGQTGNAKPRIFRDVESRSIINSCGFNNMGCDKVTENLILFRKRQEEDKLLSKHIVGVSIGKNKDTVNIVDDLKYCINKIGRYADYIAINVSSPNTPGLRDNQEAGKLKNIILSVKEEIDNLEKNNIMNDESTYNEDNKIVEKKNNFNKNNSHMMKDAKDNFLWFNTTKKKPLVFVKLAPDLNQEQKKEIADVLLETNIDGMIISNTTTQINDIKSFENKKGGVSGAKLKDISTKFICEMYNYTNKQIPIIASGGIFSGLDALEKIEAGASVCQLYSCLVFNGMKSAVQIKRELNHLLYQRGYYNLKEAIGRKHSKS

Take `CC(C)NC(=O)[C@@H]1c2ccccc2C(=O)N(Cc2cc(F)cc(C(F)(F)F)c2)[C@H]1c1ccc(CO)cc1`: the z-score in [1] was 1.41; in experiment [2], 0.813; in experiment [3] it was 0.404; in [4], 0.252; in [5], 1.59; in experiment [6] it was -0.64 (inactive). Also, the z-score in [7] is -0.834; in experiment [8], 0.621; in experiment [9] it was 1.84 (inactive); in experiment [10], 0.641; in [11], -0.518 (inactive); in experiment [12] it was 1.39 (inactive). Further, the z-score in experiment [14] was -0.284 (inactive); in experiment [15] it was 1.33 (inactive); in experiment [16], 0.326 (inactive); in experiment [17], 1.5. Moreover, the composite z-score in experiment [13] is -0.243 (inactive); in experiment [18], -0.174; in experiment [19] it was 0.873 (inactive); with XIP peptide (Xip251-270), -1.01.
Consider `CCN(CC)c1ccc(N2CC=CC34O[C@@H]5C=CCOC(=O)[C@@H]5[C@H]3C(=O)N(C(CO)C(C)C)[C@@H]4C2=O)cc1` (stereo not given in full), for which the z-score is 0.471 in experiment [1]; 0.121 in experiment [2]; -0.413 in experiment [3]; -0.201 in experiment [4]; 0.296 in experiment [5]; 0.688 (inactive) in experiment [6]. Further, the z-score in experiment [7] is 1.08; in [8], 0.728; in experiment [9], 0.461 (inactive); in [10], 0.492; in [11] it was 0.0588 (inactive); in [12], 0.913 (inactive). Also, the z-score was 1.24 (inactive) in experiment [14], 1.21 (inactive) in experiment [15], 1.09 (inactive) in experiment [16] and 0.687 in experiment [17]. Further, the composite z-score was 0.764 (inactive) in experiment [13], 0.0139 in experiment [18], -0.0795 (inactive) in experiment [19] and -0.51 with XIP peptide (Xip251-270).
For the compound `CCCCC(=C=CC[C@@H](O)c1ccc(OCCO)cc1)C[C@@H](O)c1cc(Cl)cc(Cl)c1O`, the z-score is 1.37 in experiment [1]; 0.652 in experiment [2]; -3.38 in experiment [3]; -3.4 in [4]; -0.376 in experiment [5]; 1.43 (inactive) in experiment [6]. Besides, the z-score in experiment [7] is -0.0474; in experiment [8] it was 0.781; in experiment [9], 2.58 (inactive); in [10], 2.12; in experiment [11], -5.94 (inactive); in experiment [12], 0.199 (inactive). Also, the z-score was -3.1 (inactive) in [14], 3.34 (inactive) in experiment [15], 2.27 (inactive) in experiment [16] and 0.285 in [17]. Also, the composite z-score in [13] was -2.43 (inactive); in experiment [18] it was 0.0394; in experiment [19] it was 0.925 (inactive); in the experiment with XIP peptide (Xip251-270), 0.365.
Turning to `CCN(CC)c1ccc(N2CC=CC34O[C@@H]5C=CCOC(=O)[C@@H]5[C@H]3C(=O)N(C(C)CO)[C@@H]4C2=O)cc1` (stereo not given in full), the z-score in experiment [1] is 0.754; in [2], 0.0598; in experiment [3], 1.15; in [4], -0.262; in experiment [5], 0.469; in [6], 0.382 (inactive). Moreover, the z-score in experiment [7] was -0.809; in experiment [8], 0.907; in experiment [9], 0.924 (inactive); in [10], 0.878; in experiment [11] it was -0.746 (inactive); in experiment [12], 1.3 (inactive). Further, the z-score in experiment [14] was -0.0464 (inactive); in experiment [15] it was 1.7 (inactive); in experiment [16], 1.31 (inactive); in experiment [17], 0.587. Also, the composite z-score in experiment [13] is -0.393 (inactive); in [18], -0.0277; in experiment [19], 0.149 (inactive); in the experiment with XIP peptide (Xip251-270), -1.73.
